From PubChem BioAssay
Shown is part of a subset that was picked to be rich in hits.
TDP1 cell CPT: growth inhibition of DT40 Tdp1-/-;hTDP1 cells with camptothecin (screen for TDP1 inhibitors). chicken DT40 Tdp1-/-;hTDP1 cells + 20 nM CPT, ATP luminescence, 48 h. Potency, µM (top dose mostly 46.2 µM), inactives show at the highest dose activity change, negative = growth inhibition, hits mostly inhibitors. hit rate 12% among 420,000; also: potency is read from the fitted curve at half-maximal effect; nearly all actives have a fitted effect of over 55% in size
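Chicken DT40 Tdp1-/- cells complemented with human TDP1, 400 cells/well, exposed to compounds plus 20 nM camptothecin for at least 48 h at 37 C; viability read as ATP content by CellTiter-Glo luminescence.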
12-LOX inh: ALOX12 (human) lipoxygenase inhibition; purified 12hLO, xylenol orange hydroperoxide absorbance; Potency, µM (highest dose often 108 µM), for the others: top-dose activity change, negative = inhibition, usual class: inhibitors; hit rate 1.1% among 580,000; also: potency is read from the fitted curve at half-maximal effect
Target sequence (P18054 whole entry, looked up): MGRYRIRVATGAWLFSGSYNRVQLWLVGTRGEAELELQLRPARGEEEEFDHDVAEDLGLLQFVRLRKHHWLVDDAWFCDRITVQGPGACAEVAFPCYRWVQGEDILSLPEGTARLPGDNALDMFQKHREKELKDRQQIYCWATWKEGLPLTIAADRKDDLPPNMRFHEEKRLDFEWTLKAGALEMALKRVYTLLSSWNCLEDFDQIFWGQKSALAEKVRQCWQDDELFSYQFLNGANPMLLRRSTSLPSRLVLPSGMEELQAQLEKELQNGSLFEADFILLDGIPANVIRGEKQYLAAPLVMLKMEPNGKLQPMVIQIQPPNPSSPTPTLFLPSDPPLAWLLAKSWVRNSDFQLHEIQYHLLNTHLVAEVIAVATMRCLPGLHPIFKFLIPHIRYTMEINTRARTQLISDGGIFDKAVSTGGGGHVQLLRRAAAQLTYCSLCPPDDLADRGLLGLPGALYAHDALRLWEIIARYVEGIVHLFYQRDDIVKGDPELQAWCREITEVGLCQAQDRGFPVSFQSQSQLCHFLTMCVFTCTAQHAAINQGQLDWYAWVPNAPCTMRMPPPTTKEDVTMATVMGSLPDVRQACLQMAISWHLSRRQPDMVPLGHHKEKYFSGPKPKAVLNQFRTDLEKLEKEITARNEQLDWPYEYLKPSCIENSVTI
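Hydroperoxide product was detected by ferrous iron/xylenol orange as the 573 to 405 nm absorbance ratio. Arachidonic acid at 40 uM (final) was turned over for 30 min at room temperature by 150 nM human 12hLO, pH 7.0 Hepes buffer, after 15 min compound preincubation.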
TDP1 cell noCPT: qHTS for Inhibitors of human tyrosyl-DNA phosphodiesterase 1 (TDP1): qHTS in cells in absence of CPT; DT40 Tdp1-/- hTDP1 cells, no CPT, ATP luminescence, 48 h; Potency, µM (series often up to 46.2 µM), for inactives: top-dose activity change, negative = growth inhibition, usual class: inhibitors; hit rate 15% among 420,000; AID 686978, 2013; also: potency is read from the fitted curve at half-maximal effect; nearly all actives have a fitted effect of over 55% in size
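Chicken DT40 Tdp1-/- cells complemented with human TDP1, screened without camptothecin (DMSO vehicle only), 400 cells/well. Compounds pin-transferred, cells incubated at 37 °C for at least 48 hr. Growth read as ATP-dependent luminescence (CellTiter-Glo, 30 min at RT).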
IL1B secr inh: inhibitors of inflammasome signaling (IL-1 beta secretion); THP-1 LPS/ATP IL-1B secretion, AlphaLISA, 16 h; hits give low values; activity change, % at 57.5 µM; hit rate 4.7% among 360,000; AID 743279; in the data active = activity change below about -50%; inconclusive = mostly about -30% to -49%
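Secreted IL-1B measured by AlphaLISA bead assay after 16 h compound exposure of THP-1 cells; compounds (final up to 57.5 uM) added 1 h before LPS (250 ng/mL) and ATP (1.25 mM) stimulation; lower signal means less secretion.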
HT1080-NT tox: kills 2HG-producing HT-1080-NT fibrosarcoma cells | AID 686970 | Potency, µM (doses to about 46.1 µM), for the others: top-dose activity, negative = less viability, most hits filed as cytotoxic | HT-1080-NT fibrosarcoma viability, CellTiter-Glo ATP luminescence, 48 h | hit rate 1.6% among 360,000;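 also: NT is the 2HG producing partner of a matched IDH1 knockdown line; potency is read from the fitted curve at half-maximal effect; 0% = DMSO-treated cells and -100% = media-only wells without cells; nearly all actives have a fitted effect of over 55% in size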
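HT-1080-NT fibrosarcoma cells (2HG-overproducing), 750 cells/well in RPMI with 5% FBS, dosed after 2 h and incubated 48 h at 37C. CellTiter-Glo luminescence normalized to DMSO and no-cell wells; concentration-response curves fitted and classed.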
HT1080 IDH1KD tx: toxicity to HT-1080 IDH1 knockdown cells (counter line). AID 686971. Potency, µM (top dose mostly 46.1 µM), without a hit: top-dose activity, negative = toxicity, hits mostly cytotoxic. hit rate 2% among 360,000. HT-1080 IDH1 knockdown viability, ATP luminescence, 48 h;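 also: potency is read from the fitted curve at half-maximal effect; 0% = DMSO wells and -100% = cell-free medium wells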
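After a 2 h attachment period, IDH1KD HT-1080 cells took pin-transferred compound for 48 h at 37 °C; ATP-based luminescence after 10 min room-temperature reagent incubation reported viability.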
* marks the source's active call; other numbers are inactive results; u = inconclusive; x = no result shown; ! = a repeat was not active. Unless noted, calls follow the shape of the dose curve; as a rule, active = well fitted curve in the direction sought with a large enough effect; inconclusive = small, poorly fitted or top-dose-only effect, or another doubt; inactive = no such curve, though single readings can be large; an effect the other way counts as inactive or inconclusive. Unless noted, % is scaled to controls: 0 for no effect and ±100 for the full control effect.

SMILES | TDP1 cell CPT | 12-LOX inh | TDP1 cell noCPT | IL1B secr inh | HT1080-NT tox | HT1080 IDH1KD tx
CCN(CC)CCNc1ccc(C)c2sc3ccc(O)cc3c(=O)c12 | 0.164µM* | u | 0.146µM* | -100.8* | -22.9% | u
COc1ccc(Cc2c(-c3cccc(Cl)c3)nc3ccc(C)cn23)c(C)c1 | 16.4µM* | 10µM* | 20.6µM* | -15.5 | u | u
CCCC(=O)N1CCN(c2ccc(NC(=O)C(C)(C)C)cc2)CC1 | 13.2% | -1.6% | -12.0% | 8.3 | 11.3% | 9.9%
CC1CCCCC12NC(=O)N(CC(=O)N1CCN(Cc3ccc(C#N)cc3)CC1)C2=O (centres undefined) | 16.4µM* | 14.5% | 7.31µM* | 18.1 | -13.0% | -15.4%
CSc1cccc(NC(=O)c2cc(Cl)ccc2F)c1 | x | 8.6% | x | x | x | x
O=C(NC1CCCCC1)[C@@H]1C[C@@H](O)CN1C1CCN(C(=O)c2cccc3nccnc23)CC1 | x | 13.1% | x | x | x | x
O=C1CC(c2ccccc2)N(Cc2ccncc2)CCCN(C(=O)c2ccco2)CCN1 (centres undefined) | x | 13.1% | x | x | x | x
COc1cccc(C(C)(O)c2nc(-c3cc(F)cc(F)c3)cs2)c1 (centres undefined) | u | -25.9% | 23.1µM* | -15.5 | 23.1µM* | u
O=C(c1ccco1)N1CCN(C(=O)C2CCCN(c3nnc(N4CCCC4=O)s3)C2)CC1 (centres undefined) | x | -19.8% | x | x | x | x
S=C(NCc1ccco1)Nc1cccc(Cl)c1 | -11.6% | u | u | 0.0 | u | u
CCc1oc2ccccc2c1C(=O)c1cc(I)c(O)c(I)c1 | u | 12.8µM* | u | x | x | x
COc1ccc(CCNC(=O)C(C(=O)c2ccccc2)n2cc(Cl)ccc2=O)cc1OC (centres undefined) | -12.1% | -7.9% | -20.8% | 8.8 | 8.8% | 8.2%
C#CCOCCOCCOCCNc1nc(N2CCN(C(=O)CCCCCCCCCCNC(=O)[C@@H](CCC(=O)O)n3cc(CCCCCN)nn3)CC2)nc(N2CCN(C(=O)CCCCCCCCCCNC(=O)[C@H]([C@@H](C)CC)n3cc(CCCCCN)nn3)CC2)n1 | -6.2% | x | u | -94.6* | -18.4% | -2.6%
CCOC(=O)C1=C(O)/C(=C/c2cc(OC)c(OC)c(OC)c2)SC1=Nc1ccc(OC)cc1 | u | -3.9% | 20.6µM* | -10.3 | -8.7% | -17.1%
O=C(c1cnccn1)N1CCC(Nc2cccnc2)C1 (centres undefined) | x | 21.3% | x | x | x | x
O=C(Cc1cccs1)Nc1cccc2c1CCCC2 | x | 7.7% | x | x | x | x
CCC(C)Sc1nc2c(c(=O)n(C)c(=O)n2C)n1Cc1ccccc1Cl (centres undefined) | x | -1.5% | x | x | x | x
Cc1cc(C)cc(N(CC(=O)Nc2ccccc2)C2=NC3CS(=O)(=O)CC3S2)c1 (centres undefined) | u | 4.1% | u | -94.1* | 0.0% | 4.8%
CCn1c(=O)c(C(=O)NNC(=O)c2ccccc2F)c(O)c2ccccc21 | u | 23.7% | 18.4µM* | 5.0 | u | -24.8%
COc1ccc(Cl)c(Cn2c(NCc3ccccn3)nc3c2c(=O)n(C)c(=O)n3C)c1 | u | 146.7% | 14.6µM* | -2.7 | -18.1% | -10.7%
CC(=O)C1=C(O)C(=O)N(Cc2ccccc2)C1c1ccc(Br)cc1 (centres undefined) | 25.2% | 11.2µM* | -21.4% | 21.5 | -2.3% | -3.2%
CCOc1ccc(NS(=O)(=O)c2cc(NC(=O)c3cccc(C)c3)ccc2Cl)cc1 | 16.4µM* | u | u | u | u | 25.9µM*
COc1ccc(OCCn2c(NC(=O)c3cccs3)nc3ccccc32)cc1 | x | 22.6% | x | x | x | x
CCC(C(=O)NCc1ccccc1Cl)n1nc(C)c2sc3ccccc3c2c1=O (centres undefined) | 18.4µM* | -18.1% | u | x | x | x
COc1ccc(O)c(/C=N/NC(=O)c2ccc(OCc3cccc(Br)c3)cc2)c1 | 4.61µM* | 2.1% | 5.8µM* | 91.6 | 1.64µM* | 5.17µM*
Cc1c(C(=O)Nc2cccc3cccnc23)cccc1[N+](=O)[O-] | x | 43.9% | x | x | x | x
Cc1ccc(CS(=O)(=O)c2ncc(Cl)c(C(=O)Nc3nnc(C(C)C)s3)n2)cc1 | 5.8µM*! | -5.8% | 11.6µM* | -100.5* | 20.6µM* | 9.2µM*
